Screens (PubChem)
The list is not random: actives were taken first. Their share in the collection is about 1.5%.
IDE act: human IDE activators in live cells, primary screen, fluorescence polarization, HEK cells, FAbeta-B substrate; FAbeta-B cleavage; 0% vehicle, 100% cell-free pure enzyme wells; activation, % at 5.96 µM; 340,000 compounds, 0.073% hits; AID 493087, 2011;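 active = activation above the mean of all tested compounds plus 3 SD, set per screening campaign, cut at about 17% in these data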
CRFBP-R2 block: antagonists of CRF-BP/CRF-R2 complex, primary screen, cell-based, HEK293, calcium dye fluorescence, uHTS; CRF-induced calcium fluorescence; inhibition, % at 11.8 µM; 350,000 compounds, 0.59% hits;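 active = inhibition of the ligand-induced calcium signal above about 50% at the single tested concentration, limit read from the data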
CRFBP-R2 agonist: agonists of CRF-BP/CRF-R2 complex, primary screen, cell-based, HEK293, calcium dye fluorescence, uHTS; CRF-binding protein / CRF receptor 2 complex (human); calcium dye fluorescence (FLIPR); percent of saturating CRF peptide response; activation, % at 13.2 µM; 350,000 compounds, 0.46% hits; AID 588473, 2011;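 active = activation of at least 50%, plus an integration ratio under a set limit after plate pattern correction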
IDE inh: human IDE inhibitors in live cells, primary screen, fluorescence polarization, HEK cells, FAbetaB substrate | inhibition, % at 5.59 µM | 320,000 compounds, 0.41% hits | AID 434962, 2010 | Insulin-degrading enzyme (Homo sapiens), P14735 | FAbetaB cleavage;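 active = percent inhibition above the average of all tested compounds plus 3 SD, set per screening campaign, cut at about 16% in these data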;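 note: IDE supplied by intact live HEK cells; FP after avidin binding of uncleaved biotin substrate so inhibition keeps polarization high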
cardiac RTF act: cardiac RTF calcium sensitivity activators, primary screen, biochemical, IANBD-TnC fluorescence, EC20 calcium. Troponin I, cardiac muscle (Homo sapiens) + Troponin T, cardiac muscle (Homo sapiens) + …. IANBD-labeled TnC RTF fluorescence at EC20 calcium; 0% EC20 calcium, 100% full calcium. activation, % at 7.2 µM. 340,000 compounds, 0.24% hits;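 active = activation above the mean over all tested compounds plus 3 SD, cut at about 30% in these data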;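 note: rise in fluorescence read as greater calcium sensitivity of cardiac thin filaments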
Cardiac RTF inh: cardiac RTF calcium sensitivity inhibitors, primary screen, biochemical, IANBD-TnC fluorescence, EC70 calcium | Troponin I, cardiac muscle (Homo sapiens) + Troponin T, cardiac muscle (Homo sapiens) + … | IANBD-labeled cardiac RTF, Ca2+ fluorescence | inhibition, % at 7.15 µM | 340,000 compounds, 0.12% hits | AID 493244, 2011;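 active = inhibition above the mean inhibition of all tested compounds plus 3 SD, cut at about 17% in these data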;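 note: assay run at fixed EC70 calcium of 1.6 mM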
Large screens that a line does not name were inactive.

CCCC1(CCC)NC(=O)N(CC(=O)Nc2ccc(Cl)c(S(=O)(=O)N3CCOCC3)c2)C1=O	CRFBP-R2 block 69.1
CCCc1ccc(C(=O)NC(=O)c2ccccc2O)cc1	CRFBP-R2 agonist 51
CCN(CC)C(=O)[C@H]1CC(CC(=O)NCc2ccc(OC)c(OC)c2)C(=O)N2CCc3c([nH]c4ccc(OC)cc34)[C@]12C (some centres undefined)	none (no result: IDE inh)
O=C(NCCN1CCOCC1)c1ccccc1[N+](=O)[O-]	none
COc1ccc(C(=O)NNC(=S)NC(=O)c2ccc(OC)cc2)cc1	CRFBP-R2 agonist 51.4
CN1[C@@H]2CC[C@H]1CC(OC(=O)C(CO)c1ccccc1)C2 (some centres undefined)	none
CC(C(=O)NCCN1CCOCC1)(c1ccccc1)c1ccccc1	CRFBP-R2 block 81.1
CCCOc1ccc(NC(=O)c2c(-c3ccccc3)noc2C)cc1	none
O=C(NC1CCCCC1)C1CCN(C(=O)c2ccc(Cl)cc2)CC1	none
CCC1CCCCN1C(=O)COC(=O)COc1ccc(Br)cc1 (centres undefined)	CRFBP-R2 agonist 93
COc1ccc(S(=O)(=O)NNC(=O)Nc2ccc(C)cc2C)c(OC)c1	none
CCOC(=O)C1=C(C)OC(=Cc2ccccc2)C1=O	none (no result: IDE act, IDE inh, cardiac RTF act, Cardiac RTF inh)
CCN1CCCC1CNC(=O)c1cc(S(=O)(=O)N(C)C)ccc1Cl (centres undefined)	none
N#C/C(=C/c1ccc(N2CCOCC2)o1)C(=O)Nc1ccccc1	CRFBP-R2 agonist 149, cardiac RTF act 132 (no result: IDE inh)
COc1ccc(NC(=O)Cc2c(SC)c3ccccc3n2Cc2ccccc2)cc1	CRFBP-R2 block 60.5
CC(C)CC1=NN2C(=N)/C(=C\c3coc4ccccc4c3=O)C(=O)N=C2S1	CRFBP-R2 agonist 306, cardiac RTF act 230 (no result: IDE inh)
O=[N+]([O-])c1ccccc1N/N=C/c1c[nH]c2ccccc12	none
C=C(C)CSc1nc2c(cc1C#N)CCC2	CRFBP-R2 block 64.4
CC(C)(C)c1cc(CCC(=O)NNC(=S)NC(=O)c2ccccc2)cc(C(C)(C)C)c1O	CRFBP-R2 agonist 158
COc1cc(/C=C2/SC(=Nc3ccc(O)cc3)NC2=O)cc(OC)c1O	IDE inh 58
Cc1cc(C)cc(NC(=O)c2nnn(Cc3cc(C)ccc3C)c2N)c1	CRFBP-R2 agonist 53.6
Cc1cc(C)c(S(=O)(=O)c2cccc(C)c2C)c(=O)[nH]1	none
Cc1nnc(SCC(=O)c2cc(C)n(-c3ccc4c(c3)OCO4)c2C)s1	CRFBP-R2 agonist 63
N#Cc1c(-c2ccc(Cl)cc2)n(O)c2ccccc12	CRFBP-R2 block 62.8, CRFBP-R2 agonist 56.9 (no result: IDE inh)
COc1ccccc1N/C(N)=N/c1nc(C)cc(C)n1	none
CCOC(=O)c1ccc(NC(=O)CN2C(=O)CSC2=O)cc1	CRFBP-R2 block 102
COc1ccc2nc(SCC(=O)N(C)C3CCCCC3)[nH]c2c1	none
CCOC(=O)c1sc(NC(=O)CSc2nccc(C)n2)c(C#N)c1C	none
Cc1c(C(=O)N2CC(C(=O)N3CCCCC3)Oc3ccccc32)oc2ccccc12 (centres undefined)	CRFBP-R2 block 75 (no result: IDE inh)
COc1ccc2nc(N(Cc3ccccc3)C(=O)CCNC(C)=O)sc2c1	none
OCCN1CCN(C(=S)Nc2ccc(Oc3ccccc3)cc2)CC1	none
CN1CCC2(CC1)Nc1nc(SCc3ccc(Cl)cc3)nn1C1=C2CN(C)CC1	CRFBP-R2 block 86.0
O=P(OCC1CCCO1)(OCC1CCCO1)OCC1CCCO1 (centres undefined)	none (no result: IDE inh)
COc1ccccc1C(C)NC(=O)CCC(=O)N1CCN(S(=O)(=O)c2ccc(Cl)cc2)CC1 (centres undefined)	none (no result: IDE inh)
CCOC(=O)c1c(CC(C)C)csc1N	CRFBP-R2 block 55
